# Results: PubChem BioAssay (NCATS)
# Records with an inconclusive call do not appear. Activity calls are given as the source filed them. Calls come from the whole dose curve; as a rule, active = well fitted cell-killing curve with a large enough effect; inconclusive = small, poorly fitted or top-dose-only effect; inactive = no such curve, though single readings can be large or run the other way.
# Experiment: qHTS of pediatric cancer cell lines to identify multiple opportunities for drug repurposing: Primary screen for Rh41 cells (AID 1347108); note: nearly all actives have a fitted effect of over 70% in size;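 for activity change, negative = cytotoxic: luminescence drop marks cytotoxic hits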
# Settings: Rh41 rhabdomyosarcoma viability, CellTiter-Glo luminescence, 48 h; series mostly up to 46 µM; activity change, negative = cytotoxic: at the top concentration
# Source text: Drug repurposing or repositioning has been offered as a strategy for drug development in oncology programs. This approach has special potential for childhood cancers and other rare or orphan diseases, where the expected return on new drug development has been a disincentive to pharmaceuticals. […] In this project we exploit the poly-pharmacology of drugs to discover new indications via phenotypic screening of a panel of 19 well-characterized cell lines derived from solid tumors seen in children and adolescents. The goal is to identify approved drugs with previously unrecognized anticancer properties that has the potential to reveal new mechanisms and biological processes involved in carcinogenesis or drug resistance. We employed a titration-based paradigm (quantitative high-throughput screening or qHTS), where all compounds were tested at multiple concentrations for their effect on cell viability. Concentration-response curves (CRCs) were derived directly from the primary screen, and both potency and efficacy values were used to identify compounds with robust bioactivity profiles. We screened the NIH Chemical Genomics Center (NCGC) Pharmaceutical Collection (NPC) and Mechanism Interrogation Plate (MIPE) small molecule collections of approved and investigational compounds against these cell lines; and measured metabolically active cells after 48 hours of compound treatment as a proxy for cell viability. […] Assay Submitter: Nathalia J. Martinez, National Center for Advancing Translational Sciences, National Institutes of Health, Rockville, MD, USA; email: natalia.martinez@nih.gov Shen, M et al. Quantitative high-throughput phenotypic screening of pediatric cancer cell lines identifies multiple opportunities for drug repurposing. Oncotarget 2017 Dec 19;9(4):4758-4772. PMID 29435139.
# The cells were obtained from University of North Carolina (UNC), Pediatric Preclinical Testing Program (PPT), and Coriell Institute (CI). qHTS cell viability assay: Cells were assayed in growth media at a density of 500-1,000 cells/well. Five microliters of cells were dispensed into 1,536-well, white, solid-bottom, TC-treated plates (Greiner Bio One) using a multidrop dispenser and incubated at 37 degrees C, 5% CO2, under a humidified atmosphere for 5 hours. Twenty-three nanoliters of compounds and controls (neutral control DMSO or positive control bortezomib at final concentration of 2.3 µM) were subsequently transferred by Kalypsys pintool. For primary screens, the MIPE collection was tested at 11-point dilutions (final concentrations range from 0.78 nM to 46 µM) and the NPC collection at 8-point dilutions (final concentrations range from 0.59 nM to 46 µM). Compounds tested in follow-up screens were assayed at 11-point dilutions. Cells were incubated for 48 hours, followed by addition of 3 µL of CellTiter-Glo (Promega). After a 15 min incubation at room temperature, samples were analyzed for luminescence intensity using a ViewLux High-throughput CCD imager equipped with clear filters.
# Potency is the fitted concentration of half-maximal effect.
SMILES,"activity change, negative = cytotoxic",Potency
CCOC(=O)c1ncn2c1CN(C)C(=O)c1c(I)cccc1-2,22.3% (inactive),
Oc1ccc2[nH]cc(CCCCN3CC=C(c4ccccc4)CC3)c2c1,-6.99% (inactive),
CCOC(=O)C1(c2ccccc2)CCN(CCc2ccc(N)cc2)CC1,19.2% (inactive),
CCOC(=O)C(c1c(O)c2ccccc2oc1=O)c1c(O)c2ccccc2oc1=O,32.8% (inactive),
O=C(O)c1nn(Cc2ccc(Cl)cc2Cl)c2ccccc12,,inactive
CCN(Cc1ccc(Cl)nc1)/C(=C/[N+](=O)[O-])NC,26.4% (inactive),
CN1CCC(N(Cc2ccccc2)c2ccccc2)CC1,7.22% (inactive),
Sc1ccccc1Cl,8.99% (inactive),
CN1[C@@H]2CC[C@H]1CC(OC(=O)c1cc(Cl)cc(Cl)c1)C2 (stereo not given in full),-10.7% (inactive),
CC(C)NCC(O)c1ccc(N)c(C#N)c1 (stereo not given),25.6% (inactive),
COc1cc(N)c(Cl)cc1C(=O)NC1CN2CCC1CC2 (stereo not given),13.3% (inactive),
C#C[C@]1(O)C=C[C@H]2[C@@H]3CCC4=CC(=O)CC[C@@H]4[C@H]3CC[C@@]21CC,16.4% (inactive),
O=C(O)Cc1ccccc1,6.19% (inactive),
c1ccc2nc(N3CCNCC3)ccc2c1,3.82% (inactive),
COc1ccc(OC)c(CC(C)N)c1 (stereo not given),-17.9% [at 92.7 µM] (inactive),
COc1cc(CC(C)N)cc2c1OCO2 (stereo not given),-12.8% [at 92.7 µM] (inactive),
C1CN2CCC1CC2,31.3% (inactive),
CC(C)(O)C(Cl)(Cl)Cl,31.7% (inactive),
O=C(O)CCCCCCNC1c2ccccc2CCc2ccccc21,18.2% (inactive),
CNC(=O)NC(O)C(Cl)(Cl)Cl (stereo not given),6.37% (inactive),

SMILES,"activity change, negative = cytotoxic",Potency
CCN(CC)Cc1nccn1-c1ccc([N+](=O)[O-])cc1C(=O)c1ccccc1Cl,1.46% (inactive),
Cc1nnc2n1-c1sc(CCC(=O)N3CCOCC3)cc1C(c1ccccc1Cl)=NC2,5.9% (inactive),
Nc1ccc(N)cc1,19.2% (inactive),
C[C@H](N)[C@H](O)c1ccc(O)c(O)c1,1.38% (inactive),
CCCC[N+]1(C)[C@@H]2CC(OC(=O)[C@H](CO)c3ccccc3)C[C@H]1[C@@H]1O[C@@H]12 (stereo not given in full),9.59% (inactive),
C[C@@H]1CN(C2CCC(C#N)(c3ccc(F)cc3)CC2)CC[C@]1(C(=O)O)c1ccccc1 (stereo not given in full),13.7% (inactive),
CC(C)[N+](C)(CCC(C(N)=O)(c1ccccc1)c1ccccc1)C(C)C,-2.89% (inactive),
CC1COC2(c3ccccc3Cl)c3cc(Cl)ccc3NC(=O)CN12 (stereo not given),20.4% (inactive),
CN1CCc2cc(Cl)c(O)cc2[C@H]2c3ccccc3CC[C@@H]21,-6.28% (inactive),
CCCCC1C(=O)NC(=O)N(C2CCCCC2)C1=O (stereo not given),17.9% (inactive),
C[C@@H]1CC[C@H]2[C@@H](C)C(=O)O[C@@H]3O[C@@]4(C)CC[C@@H]1[C@]32OO4,-2% (inactive),
C[C@H](CN1CCOCC1)C(C(=O)N1CCCC1)(c1ccccc1)c1ccccc1,,46.9 µM (active)
NCc1cccnc1,18.7% (inactive),
CNC(=O)Oc1cccc2ccccc12,18.7% (inactive),
CC(CC(C#N)(c1ccccc1)c1ccccc1)N(C)C (stereo not given),-25% [at 92.7 µM] (inactive),
Oc1ccc([C@H]2CNCc3c2ccc(O)c3O)cc1O,7.57% (inactive),
C[C@H]1CNCCc2ccc(Cl)cc21,18.6% (inactive),
C[C@@H]1C[C@@H]([C@H](O)CC2CC(=O)NC(=O)C2)C(=O)[C@@H](C)C1,,4.69 µM (active)
CC(C)C(Br)C(=O)NC(N)=O (stereo not given),12.7% (inactive),
CC(C)=CCN1CC[C@@]2(C)c3cc(O)ccc3C[C@@H]1[C@@H]2C,-14.2% [at 92.7 µM] (inactive),
